Experimental data: PubChem BioAssay (NCI)
This is part of a sample that, as a whole, favours compounds with a hit. Of some 83,000 tested, about 20% had one in any assay.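 For each line, cells grew in 96-well plates with the test compound present at a single concentration for 48 hours.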 Active and inactive are the calls of the source. How the source made its calls: active means growth percent below 10; inactive means the rest.

Experiments:
Experiment in all cases: NCI-60 one-dose screen, 48 h (100 = growth as untreated, 0 = no growth, -100 = all killed)
Conditions in all cases: 10 µM unless noted
HCT-15 colon = test system: HCT-15 colon
HT29 colon = test system: HT29 colon
SNB-75 CNS = test system: SNB-75 CNS
SNB-19 CNS = test system: SNB-19 CNS
U251 CNS = test system: U251 CNS
PC-3 prostate = test system: PC-3 prostate
SK-MEL-5 melanoma = test system: SK-MEL-5 melanoma
UACC-62 melanoma = test system: UACC-62 melanoma
LOX IMVI melanoma = test system: LOX IMVI melanoma
SK-MEL-28 melanoma = test system: SK-MEL-28 melanoma
SK-MEL-2 melanoma = test system: SK-MEL-2 melanoma
EKVX NSCLC = test system: EKVX NSCLC
SN12C renal = test system: SN12C renal
UO-31 renal = test system: UO-31 renal
TK-10 renal = test system: TK-10 renal
ACHN renal = test system: ACHN renal
CAKI-1 renal = test system: CAKI-1 renal
A498 renal = test system: A498 renal
CCRF-CEM leukemia = test system: CCRF-CEM leukemia
MOLT-4 leukemia = test system: MOLT-4 leukemia

Measured: growth

O=C1Nc2cc(-c3ccc(NS(=O)(=O)c4ccc([N+](=O)[O-])cc4)cc3)ccc2/C1=C/c1ccc[nH]1
inactive: HCT-15 colon 11% | SNB-75 CNS 34.1% | SNB-19 CNS 31.1% | PC-3 prostate 25.7% | SK-MEL-5 melanoma 24.2% | SK-MEL-2 melanoma 13.9% | UO-31 renal 34.9% | CCRF-CEM leukemia 27.5% | MOLT-4 leukemia 15.8%
active: HT29 colon -17.3% | U251 CNS -62.4% | UACC-62 melanoma 0.956% | LOX IMVI melanoma -20.6% | SK-MEL-28 melanoma 9.97% | EKVX NSCLC 3.18% | SN12C renal -17.7% | TK-10 renal -2.87% | ACHN renal -62.5% | CAKI-1 renal -17.4% | A498 renal -33.6%

Cn1cc(-c2cc3nc(-c4cn(C)c5ncccc45)cc(N)n3n2)c2cc(F)ccc21
active: HT29 colon 6.68% | SNB-19 CNS 8.57% | U251 CNS -41.8%
inactive: HCT-15 colon 69% | SNB-75 CNS 52.9% | PC-3 prostate 32.5% | SK-MEL-5 melanoma 78.2% | UACC-62 melanoma 80.3% | LOX IMVI melanoma 44.4% | SK-MEL-28 melanoma 92.8% | SK-MEL-2 melanoma 83.9% | EKVX NSCLC 69.8% | SN12C renal 51.2% | UO-31 renal 52.6% | TK-10 renal 74.6% | ACHN renal 17.6% | CAKI-1 renal 12.8% | A498 renal 138% | CCRF-CEM leukemia 38.6% | MOLT-4 leukemia 55.5%

COc1ccc(C(=O)c2c(N)c(C#N)cn2-c2ccc([N+](=O)[O-])cc2)cc1
inactive: HCT-15 colon 104% | HT29 colon 102% | SNB-75 CNS 92.2% | SNB-19 CNS 100% | U251 CNS 111% | PC-3 prostate 109% | SK-MEL-5 melanoma 102% | UACC-62 melanoma 93.1% | LOX IMVI melanoma 96.3% | SK-MEL-28 melanoma 112% | SK-MEL-2 melanoma 108% | EKVX NSCLC 93.6% | SN12C renal 101% | UO-31 renal 90.1% | TK-10 renal 117% | ACHN renal 106% | CAKI-1 renal 85.4% | A498 renal 126% | CCRF-CEM leukemia 112% | MOLT-4 leukemia 105%

CN1CCc2c(sc3ncnc(N/N=C/c4cccc(Cl)c4Cl)c23)C1
inactive: SNB-75 CNS 76.3% | PC-3 prostate 96% | SK-MEL-5 melanoma 80.7% | UACC-62 melanoma 92.5% | SK-MEL-28 melanoma 103% | SK-MEL-2 melanoma 104% | EKVX NSCLC 67.4% | SN12C renal 10.3% | UO-31 renal 42.6% | TK-10 renal 72.7% | CAKI-1 renal 79.4% | A498 renal 114%
active: HCT-15 colon -14.5% | HT29 colon -12.7% | SNB-19 CNS 4.21% | U251 CNS -96.3% | LOX IMVI melanoma -82.5% | ACHN renal -39.1% | CCRF-CEM leukemia 4.9% | MOLT-4 leukemia 6.34%

Cc1ccc(N=Nc2c(N)nn3c(-c4cc5ccccc5oc4=O)ccnc23)cc1
inactive: HCT-15 colon 40.6% | HT29 colon 30.2% | SNB-75 CNS 93.7% | SNB-19 CNS 32.2% | U251 CNS 43% | PC-3 prostate 54.6% | SK-MEL-5 melanoma 42.4% | UACC-62 melanoma 82.3% | LOX IMVI melanoma 36% | SK-MEL-28 melanoma 44.7% | SK-MEL-2 melanoma 61.5% | EKVX NSCLC 49.2% | SN12C renal 48.2% | UO-31 renal 53.8% | TK-10 renal 57.9% | ACHN renal 34.9% | CAKI-1 renal 57.1% | A498 renal 150% | CCRF-CEM leukemia 70.2% | MOLT-4 leukemia 39%

COc1cc(CNC(=O)C[C@H](C)CCC=C(C)C)ccc1OCc1cn(-c2ccc(Cl)cc2Cl)nn1
active: SNB-75 CNS 7.99%
inactive: HCT-15 colon 79.6% | HT29 colon 82.3% | SNB-19 CNS 50% | U251 CNS 54.4% | PC-3 prostate 85% | SK-MEL-5 melanoma 60.4% | UACC-62 melanoma 65.6% | LOX IMVI melanoma 80.7% | SK-MEL-28 melanoma 96.3% | SK-MEL-2 melanoma 71.7% | EKVX NSCLC 81.1% | SN12C renal 64.8% | UO-31 renal 60.5% | TK-10 renal 68.7% | ACHN renal 61.1% | CAKI-1 renal 31.8% | A498 renal 59% | CCRF-CEM leukemia 116% | MOLT-4 leukemia 84%

O=C(c1ccc(O)cc1)C1[C@H](c2ccc(Cl)cc2)[C@@H](c2ccccc2)NC12C(=O)Nc1ccc(Br)cc12 (stereo not given in full)
active: HCT-15 colon -67% | HT29 colon -68.1% | SNB-75 CNS -13% | SNB-19 CNS -2.97% | U251 CNS -62% | PC-3 prostate -16% | SK-MEL-5 melanoma -93.3% | UACC-62 melanoma -40% | LOX IMVI melanoma -100% | SK-MEL-28 melanoma -5.57% | SK-MEL-2 melanoma -76.1% | EKVX NSCLC -5.33% | SN12C renal -92.6% | UO-31 renal -25.7% | TK-10 renal 1.72% | ACHN renal 0.788% | CAKI-1 renal 3.93% | A498 renal -15.5% | CCRF-CEM leukemia -11.1% | MOLT-4 leukemia -34.2%

CCN1C(=O)N(CC)C2NNC(Sc3c(C(=O)O)c4ccccc4n(CC(C)C)c3=O)=NC21 (stereo not given)
active: HCT-15 colon 7.04% | HT29 colon -8.58% | SK-MEL-5 melanoma 2.31% | CCRF-CEM leukemia 7.54% | MOLT-4 leukemia 6.5%
inactive: SNB-75 CNS 34.4% | SNB-19 CNS 17% | U251 CNS 10.7% | PC-3 prostate 29.9% | UACC-62 melanoma 14.7% | LOX IMVI melanoma 16.5% | SK-MEL-28 melanoma 54.4% | SK-MEL-2 melanoma 18.5% | EKVX NSCLC 38.5% | SN12C renal 24.3% | UO-31 renal 39.5% | TK-10 renal 52.7% | ACHN renal 28.7% | CAKI-1 renal 46.1% | A498 renal 133%

C[C@H]1[C@@H](CC(=O)N[C@@H](Cc2coc3ccccc23)B(O)O)O[C@@H]2OC3(C)CC[C@H]4[C@H](C)CC[C@@H]1[C@@]24O3
active: HCT-15 colon -51.7% | HT29 colon -57.4% | SNB-75 CNS -19% | SK-MEL-5 melanoma -83.4% | UACC-62 melanoma -75.8% | LOX IMVI melanoma -72.7% | SK-MEL-28 melanoma 5.12% | SK-MEL-2 melanoma -20.7% | SN12C renal 6% | TK-10 renal 1.76% | ACHN renal 6.94% | CCRF-CEM leukemia -0.752%
inactive: SNB-19 CNS 35% | U251 CNS 25.2% | PC-3 prostate 28.5% | EKVX NSCLC 28.2% | UO-31 renal 12.4% | CAKI-1 renal 15.5% | A498 renal 44.5% | MOLT-4 leukemia 14.2%

COc1cc(CNC(=O)C[C@H](C)CCC=C(C)C)ccc1OCc1cn(-c2ccccc2Cl)nn1
inactive: HCT-15 colon 53.8% | HT29 colon 76.7% | SNB-75 CNS 60% | SNB-19 CNS 61.3% | U251 CNS 80.6% | PC-3 prostate 49.4% | UACC-62 melanoma 39.6% | LOX IMVI melanoma 56.4% | SK-MEL-28 melanoma 69.8% | SK-MEL-2 melanoma 53.3% | EKVX NSCLC 54% | SN12C renal 69.6% | UO-31 renal 30.3% | TK-10 renal 93.1% | ACHN renal 67.6% | CAKI-1 renal 46.3% | A498 renal 107% | CCRF-CEM leukemia 40.1% | MOLT-4 leukemia 16.3%
active: SK-MEL-5 melanoma 5.29%

Nc1nn2c(-c3cc4cc(Br)ccc4oc3=O)ccnc2c1N=Nc1ccc(S(N)(=O)=O)cc1
inactive: HCT-15 colon 103% | HT29 colon 92.4% | SNB-75 CNS 116% | SNB-19 CNS 41.6% | U251 CNS 28.1% | PC-3 prostate 87.5% | SK-MEL-5 melanoma 63.7% | UACC-62 melanoma 83.7% | LOX IMVI melanoma 63.8% | SK-MEL-28 melanoma 80.7% | SK-MEL-2 melanoma 94.6% | EKVX NSCLC 91.9% | SN12C renal 74% | UO-31 renal 76.6% | TK-10 renal 114% | ACHN renal 95.7% | CAKI-1 renal 81% | A498 renal 149% | CCRF-CEM leukemia 82.3% | MOLT-4 leukemia 89.9%

OC(c1ccccc1)(c1ccccc1)C1CCN(c2ccc3nnc(Cl)n3n2)CC1
inactive: HCT-15 colon 18.1% | HT29 colon 26.8% | SNB-75 CNS 61.3% | SNB-19 CNS 63.3% | U251 CNS 45.9% | PC-3 prostate 16.2% | UACC-62 melanoma 54.5% | LOX IMVI melanoma 38.3% | SK-MEL-28 melanoma 52.2% | SK-MEL-2 melanoma 31.3% | EKVX NSCLC 19.9% | SN12C renal 50.1% | TK-10 renal 49.7% | ACHN renal 29.7% | CAKI-1 renal 30.8% | A498 renal 77.8% | CCRF-CEM leukemia 18.2%
active: SK-MEL-5 melanoma -84.6% | UO-31 renal -74.1% | MOLT-4 leukemia -2.45%
